Laboratory results reported in the supplement of paper PMC10849652.
About 7,900 targets were measured; listed, in parts, are those with a hit and a random draw of the rest. About 0.6% of all pairs of compound and target were hits.

Assays:
Experiment in all cases: log2 fold change, soluble protein after heating vs DMSO (PISA); higher = thermal stabilisation; K562 cells, 10 uM, 30 min; active = over 0.2 and 3.5 SD of the protein, either way, in both replicates (recomputed)
[1] = compound: CN1CCN(CCOc2cc(OC3CCOCC3)c3c(Nc4c(Cl)ccc5c4OCO5)ncnc3c2)CC1 [saracatinib]
Method in brief: (§1)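 Soluble protein was quantified by TMTpro 16plex LC-MS/MS after channel sums were equalised. It was obtained as the supernatant after 21,000xg for 90 min from pooled aliquots of K562 cells (2×10^6 cells/mL, 10 μM compound, 30 min) heated for 3 min across 48°C-58°C and extracted in PBS with 0.5% NP-40 at 4°C. Thermal stability values are relative to control samples and come from duplicates. They are given as log2 fold changes.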

[2] = compound: CN1CCN(c2nc(C3=C(c4c[nH]c5ccccc45)C(=O)NC3=O)c3ccccc3n2)CC1 [sotrastaurin]
Method in brief: as §1

[3] = compound: CN1CC[C@H](c2c(O)cc(O)c3c(=O)cc(-c4ccccc4Cl)oc23)[C@H](O)C1 [alvocidib]
Method in brief: as §1

[4] = compound: CN1CCc2c(c3ccccc3n2Cc2ccc(C(=O)NO)cc2)C1 [Tubastatin A]
Method in brief: as §1

[5] = compound: CNC(=O)C1=CC=CC=C1NC2=NC(=NC=C2Cl)NC3=C(C=C(C=C3)N4CCOCC4)OC
Method in brief: as §1

[6] = compound: CNC(=O)c1ccc(Nc2ncc(C(F)(F)F)c(NCc3nccnc3N(C)S(C)(=O)=O)n2)cc1 [defactinib]
Method in brief: as §1

[7] = compound: CNCc1ccc(-c2[nH]c3cc(F)cc4c3c2CCNC4=O)cc1 [rucaparib]
Method in brief: as §1

[8] = compound: CNc1nc(-c2ccc3c(N)n[nH]c3c2)cc(N2C[C@@H](C(=O)NC3CCCCC3)CC[C@H]2C)n1
Method in brief: as §1

[9] = compound: COC(=O)N[C@@H](C)CNc1nccc(-c2cn(C(C)C)nc2-c2cc(Cl)cc(NS(C)(=O)=O)c2F)n1 [encorafenib]
Method in brief: as §1

[10] = compound: COC(=O)[C@H](CCSC)NC(=O)C1=C(C=C(C=C1)NC[C@H](CS)N)C2=CC=CC=C2
Method in brief: as §1

[11] = compound: COC1=CC=C(C=C1)CN2C=CC3=C2C=C(C=C3)C(=O)NO
Method in brief: as §1

[12] = compound: CON(C)C(=O)N1N=C(c2cc(F)ccc2F)S[C@@]1(CCCN)c1ccccc1 [filanesib]
Method in brief: as §1

[13] = compound: CO[C@H]1C[C@@H]2CC[C@@H](C)[C@@](O)(O2)C(=O)C(=O)N2CCCC[C@H]2C(=O)O[C@H]([C@H](C)C[C@@H]2CC[C@H](n3cnnn3)[C@H](OC)C2)CC(=O)[C@H](C)/C=C(\C)[C@@H](O)[C@@H](OC)C(=O)[C@H](C)C[C@H](C)/C=C/C=C/C=C/1C [zotarolimus]
Method in brief: as §1

[14] = compound: COc1cc(C(=O)O)ccc1NC(=O)[C@@H]1N[C@@H](CC(C)(C)C)[C@](C#N)(c2ccc(Cl)cc2F)[C@H]1c1cccc(Cl)c1F [idasanutlin]
Method in brief: as §1

[15] = compound: COc1cc(Nc2ncc3c(n2)-c2ccc(Cl)cc2C(c2c(F)cccc2OC)=NC3)ccc1C(=O)O [alisertib]
Method in brief: as §1

[16] = compound: COc1cc2nc(-c3cc(F)ccc3O)nc(N[C@@H]3CNC[C@H]3C(C)(C)O)c2cc1OC
Method in brief: as §1

[17] = compound: COc1cc2ncnc(Nc3ccc(F)c(Cl)c3)c2cc1OCCCN1CCOCC1 [gefitinib]
Method in brief: as §1

[18] = compound: COc1cccc2cc(-c3nc([C@H]4CC[C@H](C(=O)O)CC4)n4ncnc(N)c34)[nH]c12
Method in brief: as §1

[19] = compound: CS(=O)(=O)CCNCc1ccc(-c2ccc3ncnc(Nc4ccc(OCc5cccc(F)c5)c(Cl)c4)c3c2)o1 [lapatinib]
Method in brief: as §1

[20] = compound: CS(=O)(=O)N1CCN(Cc2cc3nc(-c4cccc5[nH]ncc45)nc(N4CCOCC4)c3s2)CC1 [pictilisib]
Method in brief: as §1

Measured: log2 fold change

DSN1 (UniProt Q9H410)
Sequence of UniProt Q9H410 (Q9H410 whole entry, looked up): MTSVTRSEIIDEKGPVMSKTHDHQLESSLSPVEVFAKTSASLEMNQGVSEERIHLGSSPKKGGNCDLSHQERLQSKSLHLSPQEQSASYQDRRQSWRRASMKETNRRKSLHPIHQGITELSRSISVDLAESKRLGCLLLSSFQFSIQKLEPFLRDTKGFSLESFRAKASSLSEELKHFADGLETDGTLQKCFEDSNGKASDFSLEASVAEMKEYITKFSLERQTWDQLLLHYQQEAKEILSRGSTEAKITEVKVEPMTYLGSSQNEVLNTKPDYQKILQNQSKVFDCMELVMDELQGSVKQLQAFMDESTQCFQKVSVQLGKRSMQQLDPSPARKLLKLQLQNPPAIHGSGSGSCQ
inactive: [1] 0.032 | [2] -0.042 | [3] -0.164 | [4] 0.082 | [5] -0.031 | [6] -0.146 | [7] 0.076 | [8] 0.016 | [9] 0.02 | [10] 0.029 | [11] 0.032 | [12] 0.048 | [13] 0.114 | [14] -0.013 | [15] 0.018 | [16] -0.017 | [17] 0.113 | [18] -0.23 | [19] -0.028

E2F4 (UniProt Q16254)
inactive: [1] -0.012 | [2] -0.056 | [3] -0.134 | [4] 0.028 | [5] -0.045 | [6] -0.122 | [7] -0.025 | [8] -0.02 | [9] -0.002 | [10] -0.042 | [11] -0.024 | [12] -0.034 | [13] 0.042 | [14] 0.006 | [15] -0.056 | [16] -0.098 | [17] 0.003 | [18] 0.059 | [19] 0.047 | [20] 0.044

EIF4E2 (UniProt O60573)
Sequence of UniProt O60573 (O60573 whole entry, looked up): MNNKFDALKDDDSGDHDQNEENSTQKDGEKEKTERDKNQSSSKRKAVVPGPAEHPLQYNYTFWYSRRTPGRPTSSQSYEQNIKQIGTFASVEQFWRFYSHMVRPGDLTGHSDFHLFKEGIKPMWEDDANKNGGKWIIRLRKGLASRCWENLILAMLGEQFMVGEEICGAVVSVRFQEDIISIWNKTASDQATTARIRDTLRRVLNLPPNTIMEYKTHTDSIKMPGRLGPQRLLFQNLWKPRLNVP
inactive: [1] -0.229 | [2] -0.288 | [3] -0.052 | [4] 0.07 | [5] -0.026 | [6] -0.001 | [7] 0.126 | [8] 0.008 | [9] -0.013 | [10] -0.013 | [11] -0.062 | [12] -0.089 | [13] 0.058 | [14] 0.024 | [15] 0.059 | [16] -0.043 | [17] 0.043 | [18] -0.251 | [19] 0.033

EIF3J (UniProt O75822)
Sequence of UniProt O75822 (O75822 whole entry, looked up): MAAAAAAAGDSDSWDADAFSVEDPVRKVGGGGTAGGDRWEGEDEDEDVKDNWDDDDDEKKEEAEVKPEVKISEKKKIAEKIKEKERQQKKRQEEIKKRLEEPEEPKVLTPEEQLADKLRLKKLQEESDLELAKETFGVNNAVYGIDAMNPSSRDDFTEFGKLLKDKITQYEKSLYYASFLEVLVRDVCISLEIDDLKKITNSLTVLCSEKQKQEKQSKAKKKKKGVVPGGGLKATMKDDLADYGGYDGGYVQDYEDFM
inactive: [1] -0.042 | [2] -0.028 | [3] 0.006 | [4] -0.005 | [5] 0.019 | [6] 0.019 | [7] -0.072 | [8] -0.037 | [9] -0.008 | [10] -0.029 | [11] -0.067 | [12] -0.086 | [13] 0.007 | [14] -0.042 | [15] -0.018 | [16] 0.079 | [17] -0.004 | [18] -0.057 | [19] -0.057 | [20] -0.04

EMD (UniProt P50402)
inactive: [1] 0.011 | [2] 0.063 | [3] -0.043 | [4] -0.028 | [5] -0.046 | [6] -0.027 | [7] 0.008 | [8] -0.064 | [9] -0.056 | [10] 0.032 | [11] -0.049 | [12] -0.013 | [13] 0.007 | [14] 0.037 | [15] -0.08 | [16] -0.031 | [17] -0.053 | [18] 0.074 | [19] -0.025 | [20] 0.093

DIAPH1 (UniProt O60610)
Sequence of UniProt O60610 (O60610 whole entry, looked up): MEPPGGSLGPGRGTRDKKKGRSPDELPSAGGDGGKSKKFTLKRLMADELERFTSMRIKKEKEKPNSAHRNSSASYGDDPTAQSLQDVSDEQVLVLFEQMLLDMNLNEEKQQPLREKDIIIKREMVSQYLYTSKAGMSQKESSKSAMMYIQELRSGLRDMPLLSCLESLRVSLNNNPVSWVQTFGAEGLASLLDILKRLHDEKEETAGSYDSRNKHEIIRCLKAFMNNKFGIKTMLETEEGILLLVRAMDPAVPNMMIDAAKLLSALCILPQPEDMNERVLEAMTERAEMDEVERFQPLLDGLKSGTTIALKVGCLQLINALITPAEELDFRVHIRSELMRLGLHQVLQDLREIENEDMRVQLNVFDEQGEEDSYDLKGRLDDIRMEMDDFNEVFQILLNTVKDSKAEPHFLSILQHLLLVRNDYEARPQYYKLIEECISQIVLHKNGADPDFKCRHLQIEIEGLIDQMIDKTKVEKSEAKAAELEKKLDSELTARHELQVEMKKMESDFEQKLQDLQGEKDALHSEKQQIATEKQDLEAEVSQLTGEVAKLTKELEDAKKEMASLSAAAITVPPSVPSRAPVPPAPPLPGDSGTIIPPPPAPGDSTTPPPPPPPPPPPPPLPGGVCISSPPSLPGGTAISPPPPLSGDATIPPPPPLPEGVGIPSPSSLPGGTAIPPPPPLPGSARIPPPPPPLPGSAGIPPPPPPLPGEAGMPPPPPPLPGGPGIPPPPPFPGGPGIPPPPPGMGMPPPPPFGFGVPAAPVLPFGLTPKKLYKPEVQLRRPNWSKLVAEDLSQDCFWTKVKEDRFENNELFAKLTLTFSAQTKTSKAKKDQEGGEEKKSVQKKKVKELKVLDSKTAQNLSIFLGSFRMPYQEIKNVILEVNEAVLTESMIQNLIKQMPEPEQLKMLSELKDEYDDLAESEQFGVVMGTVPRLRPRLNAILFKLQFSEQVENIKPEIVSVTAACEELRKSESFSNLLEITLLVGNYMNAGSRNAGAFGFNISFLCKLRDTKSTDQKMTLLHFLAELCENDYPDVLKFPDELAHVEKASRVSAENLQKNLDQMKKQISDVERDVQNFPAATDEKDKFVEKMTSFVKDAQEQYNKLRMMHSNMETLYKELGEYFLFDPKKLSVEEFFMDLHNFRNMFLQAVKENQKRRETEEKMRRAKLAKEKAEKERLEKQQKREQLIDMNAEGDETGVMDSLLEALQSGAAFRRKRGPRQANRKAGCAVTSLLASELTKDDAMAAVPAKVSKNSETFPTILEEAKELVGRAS
inactive: [1] -0.104 | [2] -0.276 | [3] 0.132 | [4] 0.086 | [5] 0.044 | [6] -0.039 | [7] 0.219 | [8] 0.125 | [9] 0.215 | [10] -0.12 | [11] 0.008 | [12] 0.083 | [13] 0.081 | [14] 0.04 | [15] -0.099 | [16] -0.06 | [17] 0.046 | [18] -0.193 | [19] 0.075 | [20] 0.006

DHFR (UniProt P00374)
Sequence of UniProt P00374 (P00374 whole entry, looked up): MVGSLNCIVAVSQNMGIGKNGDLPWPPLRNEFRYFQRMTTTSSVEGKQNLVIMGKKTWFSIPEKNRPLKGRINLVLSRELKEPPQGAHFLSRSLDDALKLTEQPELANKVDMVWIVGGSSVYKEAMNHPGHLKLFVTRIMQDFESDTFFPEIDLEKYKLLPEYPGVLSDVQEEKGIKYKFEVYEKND
inactive: [1] -0.193 | [3] 0.215 | [5] -0.115 | [6] -0.109 | [7] 0.39 | [8] 0.036 | [9] 0.109 | [10] -0.059 | [11] -0.057 | [12] 0.089 | [13] 0.065 | [14] -0.051 | [15] -0.08 | [16] 0.109 | [17] -0.021 | [18] -0.05 | [19] -0.061 | [20] 0.039
active: [2] 1.66 | [4] 1.77

EFCAB14 (UniProt O75071)
Sequence of UniProt O75071 (O75071 whole entry, looked up): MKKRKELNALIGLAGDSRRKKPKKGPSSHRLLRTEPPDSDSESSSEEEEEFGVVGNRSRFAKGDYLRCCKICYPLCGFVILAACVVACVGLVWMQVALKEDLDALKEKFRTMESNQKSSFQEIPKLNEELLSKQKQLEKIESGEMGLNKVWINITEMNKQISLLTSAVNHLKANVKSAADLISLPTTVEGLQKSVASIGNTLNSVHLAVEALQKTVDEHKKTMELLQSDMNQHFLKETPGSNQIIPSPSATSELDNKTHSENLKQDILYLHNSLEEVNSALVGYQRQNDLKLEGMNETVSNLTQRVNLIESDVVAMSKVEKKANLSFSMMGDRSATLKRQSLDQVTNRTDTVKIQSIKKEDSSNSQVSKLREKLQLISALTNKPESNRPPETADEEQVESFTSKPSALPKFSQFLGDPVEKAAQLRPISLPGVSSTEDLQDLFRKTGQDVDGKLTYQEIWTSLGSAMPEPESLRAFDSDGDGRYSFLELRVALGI
inactive: [1] -0.164 | [2] 0.083 | [3] 0.016 | [4] -0.029 | [5] -0.03 | [6] 0.093 | [7] -0.059 | [8] 0.031 | [9] 0.044 | [10] -0.086 | [11] 0.139 | [12] -0.018 | [13] 0.147 | [14] 0.027 | [15] 0.043 | [16] -0.014 | [17] 0.04 | [18] -0.04 | [19] 0.021 | [20] 0.06

CYBA (UniProt P13498)
inactive: [1] 0.067 | [2] 0.033 | [3] -0.031 | [4] -0.02 | [5] 0.01 | [6] 0.014 | [7] -0.035 | [8] -0.013 | [9] 0.031 | [10] 0.008 | [11] -0.06 | [12] -0.189 | [13] -0.067 | [14] 0.017 | [15] -0.044 | [16] -0.171 | [17] -0.007 | [18] 0.067 | [19] -0.034 | [20] -0.047

FAM114A2 (UniProt Q9NRY5)
inactive: [1] 0.005 | [2] -0.048 | [3] -0.078 | [4] -0.019 | [5] -0.001 | [6] -0.04 | [7] -0.022 | [8] -0.054 | [9] 0.008 | [10] 0.025 | [11] 0 | [12] -0.131 | [13] -0.01 | [14] -0.036 | [15] -0.038 | [16] -0.093 | [17] 0.002 | [18] 0.035 | [19] -0.009 | [20] -0.02

DNAAF2 (UniProt Q9NVR5)
Sequence of UniProt Q9NVR5 (Q9NVR5 whole entry, looked up): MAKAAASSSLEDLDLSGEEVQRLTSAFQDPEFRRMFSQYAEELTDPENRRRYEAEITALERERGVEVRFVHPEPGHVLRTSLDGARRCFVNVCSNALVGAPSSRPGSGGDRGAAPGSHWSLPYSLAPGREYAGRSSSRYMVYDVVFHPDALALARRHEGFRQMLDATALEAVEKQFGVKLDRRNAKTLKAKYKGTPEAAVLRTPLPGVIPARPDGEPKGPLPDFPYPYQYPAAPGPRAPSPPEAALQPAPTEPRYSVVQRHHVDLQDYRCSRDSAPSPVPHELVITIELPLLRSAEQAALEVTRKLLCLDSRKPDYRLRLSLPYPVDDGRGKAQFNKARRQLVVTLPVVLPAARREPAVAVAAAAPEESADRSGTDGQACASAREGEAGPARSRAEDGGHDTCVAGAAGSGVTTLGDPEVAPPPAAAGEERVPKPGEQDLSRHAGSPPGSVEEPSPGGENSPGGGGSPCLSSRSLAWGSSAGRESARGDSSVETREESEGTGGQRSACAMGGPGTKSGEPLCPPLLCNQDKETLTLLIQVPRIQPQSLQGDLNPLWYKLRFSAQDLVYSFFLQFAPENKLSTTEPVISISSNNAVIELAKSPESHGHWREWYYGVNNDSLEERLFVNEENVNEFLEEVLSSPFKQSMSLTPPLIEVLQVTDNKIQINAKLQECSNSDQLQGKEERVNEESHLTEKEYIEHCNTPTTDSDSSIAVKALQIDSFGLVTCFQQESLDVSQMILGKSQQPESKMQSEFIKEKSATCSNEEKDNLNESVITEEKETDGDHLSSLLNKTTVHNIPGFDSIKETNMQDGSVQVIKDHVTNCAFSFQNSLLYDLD
inactive: [1] 0.048 | [2] 0 | [3] -0.065 | [4] -0.042 | [5] 0.01 | [6] -0.142 | [7] 0.031 | [8] -0.033 | [9] 0.026 | [10] 0.043 | [11] 0.009 | [12] -0.012 | [13] 0.016 | [14] -0.033 | [15] 0.005 | [16] 0.015 | [17] 0.035 | [18] 0.062 | [19] -0.026 | [20] 0.232

CTSC (UniProt P53634)
inactive: [1] 0.03 | [2] 0.046 | [3] 0.074 | [4] -0.015 | [5] 0.052 | [6] 0.035 | [7] 0.031 | [8] -0.005 | [9] -0.082 | [10] 0.007 | [11] 0.019 | [12] -0.065 | [13] 0.001 | [14] -0.024 | [15] 0.021 | [16] -0.04 | [17] 0.036 | [18] 0.026 | [19] -0.031 | [20] 0.083

DYNC1LI2 (UniProt O43237)
inactive: [1] -0.001 | [2] -0.079 | [3] 0.258 | [4] 0.033 | [5] 0.028 | [6] -0.039 | [7] 0.42 | [8] 0.003 | [9] 0.212 | [10] 0.016 | [11] -0.19 | [12] 0.384 | [13] 0.005 | [14] 0.092 | [15] -0.053 | [16] 0.101 | [17] -0.099 | [18] -0.119 | [19] 0.116 | [20] -0.223

EDC3 (UniProt Q96F86)
Sequence of UniProt Q96F86 (Q96F86 whole entry, looked up): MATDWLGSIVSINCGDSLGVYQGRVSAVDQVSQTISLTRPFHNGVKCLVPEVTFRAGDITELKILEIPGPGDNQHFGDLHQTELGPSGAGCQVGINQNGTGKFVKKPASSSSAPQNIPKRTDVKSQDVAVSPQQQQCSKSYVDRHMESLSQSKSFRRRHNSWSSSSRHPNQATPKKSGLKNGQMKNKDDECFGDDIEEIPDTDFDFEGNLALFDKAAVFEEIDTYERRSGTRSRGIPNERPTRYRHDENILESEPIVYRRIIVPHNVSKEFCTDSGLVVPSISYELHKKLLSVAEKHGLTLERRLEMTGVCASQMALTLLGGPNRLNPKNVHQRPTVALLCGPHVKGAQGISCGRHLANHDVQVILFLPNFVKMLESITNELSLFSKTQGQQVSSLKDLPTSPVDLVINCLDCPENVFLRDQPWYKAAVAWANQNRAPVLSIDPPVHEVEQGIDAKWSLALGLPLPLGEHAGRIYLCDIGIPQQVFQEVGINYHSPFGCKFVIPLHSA
inactive: [1] -0.041 | [2] -0.304 | [3] -0.021 | [4] 0.053 | [5] -0.021 | [6] -0.04 | [7] 0.015 | [8] -0.237 | [9] 0.048 | [10] 0.005 | [11] 0.02 | [12] 0.112 | [13] -0.156 | [14] 0.065 | [15] 0.02 | [16] 0.046 | [17] -0.013 | [18] -0.337 | [19] -0.019 | [20] -0.187

EXOC8 (UniProt Q8IYI6)
Sequence of UniProt Q8IYI6 (Q8IYI6 whole entry, looked up): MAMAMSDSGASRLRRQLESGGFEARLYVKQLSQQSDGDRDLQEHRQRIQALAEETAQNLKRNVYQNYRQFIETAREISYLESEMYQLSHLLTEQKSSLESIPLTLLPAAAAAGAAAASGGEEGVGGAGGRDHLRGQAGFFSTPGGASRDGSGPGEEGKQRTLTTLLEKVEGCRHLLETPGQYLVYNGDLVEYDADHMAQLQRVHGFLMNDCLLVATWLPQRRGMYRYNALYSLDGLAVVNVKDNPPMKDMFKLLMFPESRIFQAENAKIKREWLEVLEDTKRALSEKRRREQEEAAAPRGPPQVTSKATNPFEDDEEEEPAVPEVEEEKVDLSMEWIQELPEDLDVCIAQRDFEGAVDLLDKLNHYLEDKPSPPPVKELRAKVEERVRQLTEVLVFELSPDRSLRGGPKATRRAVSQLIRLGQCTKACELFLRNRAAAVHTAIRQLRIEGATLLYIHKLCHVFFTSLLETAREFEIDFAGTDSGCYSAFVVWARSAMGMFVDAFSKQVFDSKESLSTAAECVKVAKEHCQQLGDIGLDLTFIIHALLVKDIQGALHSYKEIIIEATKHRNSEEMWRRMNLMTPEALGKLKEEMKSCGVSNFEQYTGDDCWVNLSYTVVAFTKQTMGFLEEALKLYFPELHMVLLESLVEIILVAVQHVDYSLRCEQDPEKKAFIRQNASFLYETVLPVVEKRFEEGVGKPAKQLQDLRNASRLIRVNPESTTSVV
inactive: [1] -0.015 | [2] -0.196 | [3] -0.031 | [4] -0.012 | [5] 0.056 | [6] -0.069 | [7] 0.016 | [8] 0.112 | [9] 0.094 | [10] -0.047 | [11] 0.005 | [12] -0.044 | [13] 0.056 | [14] -0.072 | [15] 0.014 | [16] 0.038 | [17] -0.047 | [18] -0.003 | [19] -0.054 | [20] -0.156

ELOC (UniProt Q15369)
Sequence of UniProt Q15369 (Q15369 whole entry, looked up): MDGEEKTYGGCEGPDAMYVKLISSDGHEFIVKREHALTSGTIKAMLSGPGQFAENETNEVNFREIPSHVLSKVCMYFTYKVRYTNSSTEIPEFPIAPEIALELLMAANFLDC
inactive: [1] 0.008 | [2] 0.01 | [3] -0.074 | [4] 0.035 | [5] 0.025 | [6] -0.033 | [7] -0.021 | [8] 0 | [9] -0.021 | [10] -0.014 | [11] 0.007 | [12] 0.04 | [13] 0.096 | [14] -0.009 | [15] -0.009 | [16] 0.033 | [17] -0.006 | [18] 0.011 | [19] -0.002 | [20] 0.105
